# Test results as given in publication PMC7862700, “An all-to-all approach to the identification of sequence-specific readers for epigenetic DNA modifications on cytosine”.
# Assays:
# Assay in all cases: DAPPL (digital affinity profiling via proximity ligation, sequencing); 10 mM Tris-HCl pH 7.5, 50 mM NaCl, 1 mM DTT, 4% glycerol, room temperature, 30 min; GST-TFs on glutathione beads, 16-mer random dsDNA library, 0.1% formaldehyde crosslink after washing; high values mean tight binding
# [1] = target: T1, FLI1 (Homo sapiens, UniProt Q01543 1-452); conditions: protein: recombinant; tags: N-terminal GST; dsDNA, one strand shown
# T1 sequence: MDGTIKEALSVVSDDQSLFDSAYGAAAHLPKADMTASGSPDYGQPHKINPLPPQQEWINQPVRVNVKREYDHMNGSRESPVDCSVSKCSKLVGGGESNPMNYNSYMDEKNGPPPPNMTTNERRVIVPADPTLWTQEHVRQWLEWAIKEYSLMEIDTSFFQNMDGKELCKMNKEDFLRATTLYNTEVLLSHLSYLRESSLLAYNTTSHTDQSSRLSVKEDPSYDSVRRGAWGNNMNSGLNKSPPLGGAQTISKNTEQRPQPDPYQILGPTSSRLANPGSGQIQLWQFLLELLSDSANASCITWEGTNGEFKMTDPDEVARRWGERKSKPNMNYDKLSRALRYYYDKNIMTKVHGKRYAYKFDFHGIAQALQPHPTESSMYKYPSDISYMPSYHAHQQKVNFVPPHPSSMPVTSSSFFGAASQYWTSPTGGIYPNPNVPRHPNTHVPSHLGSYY
# Outline: (§1)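 GST fusions of human transcription factors were expressed in yeast and captured with glutathione beads. Once given DNA barcodes and pooled alongside a tag-only sample, they were incubated for 30 min at room temperature with 200 nmole of a random double-stranded 16-mer DNA library in Tris/NaCl/DTT/glycerol buffer, then washed, crosslinked (0.1% formaldehyde), proximity-ligated, PCR-amplified and sequenced on an Illumina NextSeq500. The binding signal of each hexamer is its read frequency for a factor divided by its frequency for the tag-only sample.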
# [2] = target: T2, ELK1 (Homo sapiens, UniProt P19419 1-428); conditions: protein: recombinant; tags: N-terminal GST; dsDNA, one strand shown
# T2 sequence: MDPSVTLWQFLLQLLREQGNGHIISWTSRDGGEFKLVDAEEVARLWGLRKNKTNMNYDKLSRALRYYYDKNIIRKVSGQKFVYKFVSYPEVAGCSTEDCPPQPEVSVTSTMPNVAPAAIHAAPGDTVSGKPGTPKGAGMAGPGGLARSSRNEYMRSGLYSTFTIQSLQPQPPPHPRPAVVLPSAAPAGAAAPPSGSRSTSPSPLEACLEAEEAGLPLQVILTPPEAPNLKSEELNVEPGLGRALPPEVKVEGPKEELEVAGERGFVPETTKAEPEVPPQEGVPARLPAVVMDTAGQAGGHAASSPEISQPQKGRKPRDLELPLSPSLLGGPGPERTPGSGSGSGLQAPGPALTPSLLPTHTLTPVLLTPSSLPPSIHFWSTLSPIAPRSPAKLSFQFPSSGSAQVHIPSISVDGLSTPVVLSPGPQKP
# Outline: as §1
# [3] = target: T3, GABPA (Homo sapiens, UniProt Q06546 1-454); conditions: protein: recombinant; tags: N-terminal GST; dsDNA, one strand shown
# T3 sequence: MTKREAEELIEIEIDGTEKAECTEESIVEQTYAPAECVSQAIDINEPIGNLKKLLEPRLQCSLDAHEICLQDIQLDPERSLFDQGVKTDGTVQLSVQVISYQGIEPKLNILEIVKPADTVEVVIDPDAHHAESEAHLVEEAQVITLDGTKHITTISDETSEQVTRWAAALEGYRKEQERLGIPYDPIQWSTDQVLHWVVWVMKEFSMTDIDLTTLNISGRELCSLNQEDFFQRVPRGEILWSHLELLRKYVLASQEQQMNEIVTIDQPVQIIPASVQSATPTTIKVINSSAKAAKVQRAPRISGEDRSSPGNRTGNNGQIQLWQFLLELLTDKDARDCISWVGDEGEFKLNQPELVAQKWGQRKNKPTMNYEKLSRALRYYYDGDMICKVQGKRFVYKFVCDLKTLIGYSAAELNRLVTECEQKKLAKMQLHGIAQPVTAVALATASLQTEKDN
# Outline: as §1
# [4] = target: T4, ERG (Homo sapiens, UniProt P11308 1-479); conditions: protein: recombinant; tags: N-terminal GST; dsDNA, one strand shown
# T4 sequence: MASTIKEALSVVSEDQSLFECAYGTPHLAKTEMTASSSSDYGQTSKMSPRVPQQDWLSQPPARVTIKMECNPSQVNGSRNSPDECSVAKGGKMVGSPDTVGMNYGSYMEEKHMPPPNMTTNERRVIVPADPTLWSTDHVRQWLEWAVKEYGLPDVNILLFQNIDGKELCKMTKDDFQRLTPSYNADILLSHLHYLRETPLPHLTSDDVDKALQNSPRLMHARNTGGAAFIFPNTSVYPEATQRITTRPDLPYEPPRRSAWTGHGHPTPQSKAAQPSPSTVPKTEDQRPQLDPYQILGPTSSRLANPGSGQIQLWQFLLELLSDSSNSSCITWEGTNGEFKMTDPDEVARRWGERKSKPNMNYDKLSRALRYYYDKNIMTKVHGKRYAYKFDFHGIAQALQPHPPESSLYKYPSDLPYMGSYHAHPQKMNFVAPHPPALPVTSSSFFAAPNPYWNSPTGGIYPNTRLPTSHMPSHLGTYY
# Outline: as §1
# [5] = target: ELF1 (Homo sapiens, UniProt P32519 1-619); conditions: protein: recombinant; tags: N-terminal GST; dsDNA, one strand shown
# Sequence of ELF1 (P32519 whole entry): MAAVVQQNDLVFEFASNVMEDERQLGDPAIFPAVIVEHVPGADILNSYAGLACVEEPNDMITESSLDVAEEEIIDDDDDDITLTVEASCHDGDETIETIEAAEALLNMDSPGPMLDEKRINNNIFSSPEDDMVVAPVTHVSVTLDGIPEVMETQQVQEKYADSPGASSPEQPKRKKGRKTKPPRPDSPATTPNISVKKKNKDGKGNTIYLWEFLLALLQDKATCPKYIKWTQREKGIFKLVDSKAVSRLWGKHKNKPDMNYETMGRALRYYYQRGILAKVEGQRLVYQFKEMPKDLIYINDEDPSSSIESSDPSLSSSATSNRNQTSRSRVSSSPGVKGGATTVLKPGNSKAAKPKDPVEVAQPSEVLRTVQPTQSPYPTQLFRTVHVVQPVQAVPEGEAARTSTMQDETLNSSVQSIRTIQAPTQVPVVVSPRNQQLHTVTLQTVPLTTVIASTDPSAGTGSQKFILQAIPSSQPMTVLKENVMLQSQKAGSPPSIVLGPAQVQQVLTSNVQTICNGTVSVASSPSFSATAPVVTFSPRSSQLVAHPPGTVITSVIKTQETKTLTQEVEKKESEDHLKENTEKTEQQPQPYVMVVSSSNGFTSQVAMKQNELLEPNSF
# Outline: as §1
# [6] = target: T5, EHF (Homo sapiens, UniProt Q9NZC4 1-300); conditions: protein: recombinant; tags: N-terminal GST; dsDNA, one strand shown
# T5 sequence: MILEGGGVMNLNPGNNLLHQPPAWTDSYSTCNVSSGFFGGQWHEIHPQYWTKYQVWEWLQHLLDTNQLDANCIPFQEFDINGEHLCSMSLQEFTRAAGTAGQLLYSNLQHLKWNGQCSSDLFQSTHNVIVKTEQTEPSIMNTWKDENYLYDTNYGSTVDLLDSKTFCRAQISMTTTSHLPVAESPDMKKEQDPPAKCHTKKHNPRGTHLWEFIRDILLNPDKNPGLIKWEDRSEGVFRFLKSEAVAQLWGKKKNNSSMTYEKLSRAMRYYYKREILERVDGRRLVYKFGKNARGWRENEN
# Outline: as §1
# [7] = target: SPI1 (Homo sapiens, UniProt P17947 1-270); conditions: protein: recombinant; tags: N-terminal GST; dsDNA, one strand shown
# Outline: as §1
# [8] = target: SPIB (Homo sapiens, UniProt Q01892 1-262); conditions: protein: recombinant; tags: N-terminal GST; dsDNA, one strand shown
# Sequence of SPIB (Q01892 whole entry): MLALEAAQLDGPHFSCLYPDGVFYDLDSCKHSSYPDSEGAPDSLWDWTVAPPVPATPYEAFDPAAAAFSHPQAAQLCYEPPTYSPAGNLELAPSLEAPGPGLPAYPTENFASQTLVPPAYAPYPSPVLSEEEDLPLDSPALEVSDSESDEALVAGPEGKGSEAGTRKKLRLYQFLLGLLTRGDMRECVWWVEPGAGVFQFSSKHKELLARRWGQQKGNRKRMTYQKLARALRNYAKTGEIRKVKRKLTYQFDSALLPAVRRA
# Outline: as §1
# [9] = target: T6, ELK3 (Homo sapiens, UniProt P41970 1-407); conditions: protein: recombinant; tags: N-terminal GST; dsDNA, one strand shown
# T6 sequence: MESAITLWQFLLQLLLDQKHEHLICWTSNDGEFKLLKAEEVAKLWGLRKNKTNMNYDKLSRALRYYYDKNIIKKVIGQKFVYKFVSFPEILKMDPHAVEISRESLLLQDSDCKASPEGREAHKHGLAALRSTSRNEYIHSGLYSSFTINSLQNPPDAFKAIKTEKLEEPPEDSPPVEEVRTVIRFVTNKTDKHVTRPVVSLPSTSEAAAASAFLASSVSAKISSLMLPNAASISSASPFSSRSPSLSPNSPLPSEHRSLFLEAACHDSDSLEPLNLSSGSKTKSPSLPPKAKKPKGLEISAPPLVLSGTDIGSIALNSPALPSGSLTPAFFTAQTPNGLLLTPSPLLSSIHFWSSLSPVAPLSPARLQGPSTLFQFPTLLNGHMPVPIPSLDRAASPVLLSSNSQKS
# Outline: as §1
# [10] = target: T7, FEV (Homo sapiens, UniProt Q99581 1-238); conditions: protein: recombinant; tags: N-terminal GST; dsDNA, one strand shown
# T7 sequence: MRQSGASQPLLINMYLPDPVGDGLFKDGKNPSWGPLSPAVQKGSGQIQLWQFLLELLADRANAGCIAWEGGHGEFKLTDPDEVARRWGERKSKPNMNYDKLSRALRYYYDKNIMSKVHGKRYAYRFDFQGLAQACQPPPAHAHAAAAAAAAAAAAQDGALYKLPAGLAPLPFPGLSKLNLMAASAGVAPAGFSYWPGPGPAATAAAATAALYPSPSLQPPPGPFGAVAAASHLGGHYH
# Outline: as §1
# [11] = target: ETV5 (Homo sapiens, UniProt P41161 1-510); conditions: protein: recombinant; tags: N-terminal GST; dsDNA, one strand shown
# Sequence of ETV5 (P41161 whole entry): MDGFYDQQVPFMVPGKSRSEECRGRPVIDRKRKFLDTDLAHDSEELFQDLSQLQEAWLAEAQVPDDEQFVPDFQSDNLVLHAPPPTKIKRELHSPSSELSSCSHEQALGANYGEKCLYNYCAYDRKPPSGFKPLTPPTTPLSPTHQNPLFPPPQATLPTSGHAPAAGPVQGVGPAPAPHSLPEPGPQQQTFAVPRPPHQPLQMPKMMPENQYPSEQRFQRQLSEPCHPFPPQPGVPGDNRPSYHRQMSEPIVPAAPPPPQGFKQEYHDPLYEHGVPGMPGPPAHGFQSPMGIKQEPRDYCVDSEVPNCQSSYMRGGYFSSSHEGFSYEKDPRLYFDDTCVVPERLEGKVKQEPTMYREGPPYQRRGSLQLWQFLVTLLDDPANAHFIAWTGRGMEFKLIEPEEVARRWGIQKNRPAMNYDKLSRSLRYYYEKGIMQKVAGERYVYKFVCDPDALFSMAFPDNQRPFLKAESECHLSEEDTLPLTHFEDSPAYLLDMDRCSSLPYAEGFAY
# Outline: as §1
# [12] = target: HSF1 (Homo sapiens, UniProt Q00613 1-529); conditions: protein: recombinant; tags: N-terminal GST; chain copies: 3; dsDNA, one strand shown
# Sequence of HSF1 (Q00613 whole entry): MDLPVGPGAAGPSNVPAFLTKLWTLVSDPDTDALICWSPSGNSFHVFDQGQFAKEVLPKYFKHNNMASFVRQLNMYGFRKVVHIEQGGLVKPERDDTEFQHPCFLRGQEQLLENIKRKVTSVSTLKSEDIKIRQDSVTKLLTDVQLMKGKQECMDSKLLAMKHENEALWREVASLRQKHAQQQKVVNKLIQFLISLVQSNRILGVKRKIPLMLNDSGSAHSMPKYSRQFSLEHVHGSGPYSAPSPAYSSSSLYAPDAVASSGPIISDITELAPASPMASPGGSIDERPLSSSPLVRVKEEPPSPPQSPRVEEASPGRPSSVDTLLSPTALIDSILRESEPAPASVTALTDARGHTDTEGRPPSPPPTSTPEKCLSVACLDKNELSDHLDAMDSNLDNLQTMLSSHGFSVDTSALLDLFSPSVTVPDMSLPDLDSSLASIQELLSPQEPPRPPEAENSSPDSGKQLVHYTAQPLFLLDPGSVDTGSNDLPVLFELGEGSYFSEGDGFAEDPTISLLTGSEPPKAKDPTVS
# Outline: as §1
# [13] = target: T8, SPIC (Homo sapiens, UniProt Q8N5J4 1-248); conditions: protein: recombinant; tags: N-terminal GST; dsDNA, one strand shown
# T8 sequence: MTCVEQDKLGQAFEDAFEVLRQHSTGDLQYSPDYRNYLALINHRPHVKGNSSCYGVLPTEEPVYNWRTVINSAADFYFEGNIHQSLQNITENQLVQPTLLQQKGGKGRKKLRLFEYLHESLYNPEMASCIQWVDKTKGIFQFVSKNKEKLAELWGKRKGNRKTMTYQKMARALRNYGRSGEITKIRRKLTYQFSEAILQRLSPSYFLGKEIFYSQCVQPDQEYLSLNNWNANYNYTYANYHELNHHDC
# Outline: as §1
# [14] = target: ELF4 (Homo sapiens, UniProt Q99607 1-663); conditions: protein: recombinant; tags: N-terminal GST; dsDNA, one strand shown
# Sequence of ELF4 (Q99607 whole entry): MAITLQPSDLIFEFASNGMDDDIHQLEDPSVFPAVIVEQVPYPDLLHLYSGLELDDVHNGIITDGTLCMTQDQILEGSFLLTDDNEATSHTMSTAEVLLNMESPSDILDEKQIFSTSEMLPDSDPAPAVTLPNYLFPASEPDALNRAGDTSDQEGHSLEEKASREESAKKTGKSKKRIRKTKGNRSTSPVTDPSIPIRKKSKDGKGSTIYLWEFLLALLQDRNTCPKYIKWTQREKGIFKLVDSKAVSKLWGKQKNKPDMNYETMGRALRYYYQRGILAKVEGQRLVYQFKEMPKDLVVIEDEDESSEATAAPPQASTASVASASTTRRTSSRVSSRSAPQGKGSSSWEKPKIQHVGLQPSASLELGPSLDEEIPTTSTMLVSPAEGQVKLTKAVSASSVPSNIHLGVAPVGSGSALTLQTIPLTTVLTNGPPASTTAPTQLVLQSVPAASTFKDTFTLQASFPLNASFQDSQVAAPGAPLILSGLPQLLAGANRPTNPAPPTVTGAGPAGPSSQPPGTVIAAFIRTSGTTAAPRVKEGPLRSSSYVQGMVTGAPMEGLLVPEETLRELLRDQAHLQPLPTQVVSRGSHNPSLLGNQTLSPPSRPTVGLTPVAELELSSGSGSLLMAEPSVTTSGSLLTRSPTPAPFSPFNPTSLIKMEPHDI
# Outline: as §1
# [15] = target: T9, ELK4 (Homo sapiens, UniProt P28324-2 1-405); conditions: protein: recombinant; tags: N-terminal GST; dsDNA, one strand shown
# T9 sequence: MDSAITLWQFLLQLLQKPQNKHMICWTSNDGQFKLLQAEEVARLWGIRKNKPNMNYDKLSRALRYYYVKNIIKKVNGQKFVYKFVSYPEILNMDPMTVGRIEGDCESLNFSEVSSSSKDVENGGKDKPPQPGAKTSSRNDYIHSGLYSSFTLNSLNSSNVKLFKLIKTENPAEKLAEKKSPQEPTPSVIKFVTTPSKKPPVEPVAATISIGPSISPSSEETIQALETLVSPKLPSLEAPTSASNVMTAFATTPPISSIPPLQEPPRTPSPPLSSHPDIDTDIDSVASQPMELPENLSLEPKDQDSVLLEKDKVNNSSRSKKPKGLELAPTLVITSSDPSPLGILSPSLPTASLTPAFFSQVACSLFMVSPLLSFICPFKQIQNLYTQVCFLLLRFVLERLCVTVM
# Outline: as §1
# [16] = target: T10, ETV2 (Homo sapiens, UniProt O00321 1-342); conditions: protein: recombinant; tags: N-terminal GST; dsDNA, one strand shown
# T10 sequence: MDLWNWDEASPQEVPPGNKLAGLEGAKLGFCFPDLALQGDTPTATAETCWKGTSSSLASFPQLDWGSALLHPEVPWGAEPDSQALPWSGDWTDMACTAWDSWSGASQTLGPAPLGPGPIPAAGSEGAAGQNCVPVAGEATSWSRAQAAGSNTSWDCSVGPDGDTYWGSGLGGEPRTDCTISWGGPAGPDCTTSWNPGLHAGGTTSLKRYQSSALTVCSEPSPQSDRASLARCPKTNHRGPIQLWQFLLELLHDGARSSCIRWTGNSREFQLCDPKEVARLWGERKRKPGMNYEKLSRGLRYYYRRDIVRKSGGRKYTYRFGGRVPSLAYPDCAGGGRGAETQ
# Outline: as §1
# [17] = target: T11, ELF3 (Homo sapiens, UniProt P78545 1-371); conditions: protein: recombinant; tags: N-terminal GST; dsDNA, one strand shown
# T11 sequence: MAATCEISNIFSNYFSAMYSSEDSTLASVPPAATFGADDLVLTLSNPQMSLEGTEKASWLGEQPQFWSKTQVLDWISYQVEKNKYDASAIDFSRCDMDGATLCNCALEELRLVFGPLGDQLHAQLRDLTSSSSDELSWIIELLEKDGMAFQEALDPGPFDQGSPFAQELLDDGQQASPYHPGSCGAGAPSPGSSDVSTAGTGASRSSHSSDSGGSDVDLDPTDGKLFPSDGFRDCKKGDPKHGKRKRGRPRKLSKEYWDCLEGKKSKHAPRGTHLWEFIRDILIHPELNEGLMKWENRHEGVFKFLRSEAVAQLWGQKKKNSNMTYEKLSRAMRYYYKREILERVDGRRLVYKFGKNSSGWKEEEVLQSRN
# Outline: as §1
# [18] = target: CRX (Homo sapiens, UniProt O43186 1-299); conditions: protein: recombinant; tags: N-terminal GST; dsDNA, one strand shown
# Sequence of CRX (O43186 whole entry): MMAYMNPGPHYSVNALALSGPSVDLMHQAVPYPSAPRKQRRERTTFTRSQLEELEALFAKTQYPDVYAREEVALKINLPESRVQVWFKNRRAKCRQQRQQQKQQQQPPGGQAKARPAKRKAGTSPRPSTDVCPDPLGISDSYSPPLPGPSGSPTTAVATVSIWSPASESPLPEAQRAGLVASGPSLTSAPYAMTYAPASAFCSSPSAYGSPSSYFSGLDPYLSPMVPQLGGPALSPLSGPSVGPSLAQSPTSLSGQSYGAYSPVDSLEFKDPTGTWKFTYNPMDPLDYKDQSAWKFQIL
# Outline: as §1
# [19] = target: ETV1 (Homo sapiens, UniProt P50549 1-477); conditions: protein: recombinant; tags: N-terminal GST; dsDNA, one strand shown
# Sequence of ETV1 (P50549 whole entry): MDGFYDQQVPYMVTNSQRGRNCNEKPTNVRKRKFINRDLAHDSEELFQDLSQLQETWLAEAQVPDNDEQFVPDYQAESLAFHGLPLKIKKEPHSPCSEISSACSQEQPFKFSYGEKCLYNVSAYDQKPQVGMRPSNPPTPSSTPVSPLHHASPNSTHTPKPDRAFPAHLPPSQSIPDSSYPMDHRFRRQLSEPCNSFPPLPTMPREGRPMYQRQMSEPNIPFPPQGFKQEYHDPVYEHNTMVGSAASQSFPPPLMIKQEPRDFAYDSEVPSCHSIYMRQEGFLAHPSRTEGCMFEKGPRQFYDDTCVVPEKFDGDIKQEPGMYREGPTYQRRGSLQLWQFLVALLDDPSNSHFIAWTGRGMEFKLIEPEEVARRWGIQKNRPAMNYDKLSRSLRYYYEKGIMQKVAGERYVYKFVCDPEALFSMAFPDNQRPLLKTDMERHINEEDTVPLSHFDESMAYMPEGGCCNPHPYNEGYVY
# Outline: as §1
sequence,measurement,setting,value
CTACAC,binding signal,[1],"1.3 fold enrichment (6-mer frequency, TF over GST control)"
same,binding signal,[2],"1.27 fold enrichment (6-mer frequency, TF over GST control)"
same,binding signal,[3],"1.34 fold enrichment (6-mer frequency, TF over GST control)"
same,binding signal,[4],"1.34 fold enrichment (6-mer frequency, TF over GST control)"
same,binding signal,[5],"1.33 fold enrichment (6-mer frequency, TF over GST control)"
same,binding signal,[6],"1.36 fold enrichment (6-mer frequency, TF over GST control)"
same,binding signal,[7],"1.21 fold enrichment (6-mer frequency, TF over GST control)"
same,binding signal,[8],"1.33 fold enrichment (6-mer frequency, TF over GST control)"
same,binding signal,[9],"1.27 fold enrichment (6-mer frequency, TF over GST control)"
same,binding signal,[10],"1.27 fold enrichment (6-mer frequency, TF over GST control)"
same,binding signal,[11],"1.26 fold enrichment (6-mer frequency, TF over GST control)"
same,binding signal,[12],"1.11 fold enrichment (6-mer frequency, TF over GST control)"
same,binding signal,[13],"1.32 fold enrichment (6-mer frequency, TF over GST control)"
same,binding signal,[14],"1.17 fold enrichment (6-mer frequency, TF over GST control)"
same,binding signal,[15],"1.23 fold enrichment (6-mer frequency, TF over GST control)"
same,binding signal,[16],"1.19 fold enrichment (6-mer frequency, TF over GST control)"
same,binding signal,[17],"1.39 fold enrichment (6-mer frequency, TF over GST control)"
same,binding signal,[18],"1.05 fold enrichment (6-mer frequency, TF over GST control)"
same,binding signal,[19],"1.28 fold enrichment (6-mer frequency, TF over GST control)"
